Compounds with a hit are over-represented: about 3.8% of the library has one in this group of screens.
TGFb inhibitor: TGF-b pathway inhibition | HepG2 CAGA-GFP TGF-b/SMAD3 reporter, GFP fluorescence, 18 h; TGF-beta stimulated, 500 pg/mL final | Potency, µM (titrated, usually from 46.1 µM), for the others: at the highest dose activity, negative = inhibition, usual class: inhibitors | actives 1.2% (n = 410,000) | AID 588855; further: on the % scale 0 is the no-effect control and ±100 the full control effect; nearly all actives have a fitted effect of over 65% in size
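Inhibition was scored as loss of TGF-beta-induced (500 pg/mL final, 18 hours, 37 degrees C) GFP in HEPG2 cells carrying a CAGA-GFP reporter, in DMEM with 1% FBS. Well GFP was summed per cell; Activity was normalised to unstimulated and stimulated DMSO wells, then concentration-response fitting.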
HT1080NT lethal: kills 2HG-producing HT-1080-NT fibrosarcoma cells | actives 1.6% (n = 360,000) | Potency, µM (titrated, usually from 46.1 µM), for inactives: top-dose activity, negative = less viability, actives largely listed as cytotoxic | HT-1080-NT fibrosarcoma viability, CellTiter-Glo ATP luminescence, 48 h;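 further: NT is the 2HG producing partner of a matched IDH1 knockdown line; 0% = DMSO-treated cells and -100% = media-only wells without cells; nearly all actives have a fitted effect of over 55% in size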
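Toxicity toward the 2HG-producing NT line was scored as %Activity, normalised to DMSO and no-cell wells, from CellTiter-Glo luminescence after 48 hours' treatment.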
HT1080 IDH1KD tx: HT-1080 IDH1 knockdown cell toxicity (counter line); HT-1080 IDH1 knockdown viability, ATP luminescence, 48 h; actives 2% (n = 360,000); Potency, µM (highest dose often 46.1 µM), for inactives: at the top dose activity, negative = toxicity, most hits filed as cytotoxic;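 further: 0% = DMSO wells and -100% = cell-free medium wells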
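Assay cells: HT-1080 with IDH1 knockdown, 750 per well, RPMI/5% FBS. Exposure: 48 h at 37 °C following 2 h pre-incubation. Read: CellTiter-Glo luminescence; fitted concentration-response, curve class assigned.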
HepG2 tox: kills HepG2 cells in TGF-b inhibitor counter-screen; HepG2 CAGA-GFP viability, ATP luminescence, 18 h; AID 588856; Potency, µM (top dose mostly 46.1 µM), for the others: at the highest dose activity change, negative = cytotoxicity, hits mostly cytotoxic; actives 0.76% (n = 410,000)
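CellTiter-Glo luminescence gave cytotoxicity after 18 hours at 37 degrees C. The cells were HepG2 CAGA-GFP in 1% FBS DMEM, stimulated with 500 pg/mL TGF-beta after compound addition. %Activity was normalised to no-cell wells (complete cell-killing) and DMSO (no toxicity), and curves were fitted and classified.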
ATXN viability: viability counter-screen for ATXN expression inhibitors. S2 cells (HEK-293 line with an ATXN2-luciferase reporter) viability, CellTiter-Fluor protease fluorescence, 24 h. Potency, µM (titrated, usually from 56.7 µM), most hits filed as cytotoxic. actives 0.49% (n = 400,000); further: nearly all actives have a fitted effect of over 40% in size
ATXN2 expr inh: ATXN2 expression inhibition; HEK-293 ATXN2-luciferase reporter, luminescence, 24 h; Potency, µM (titrated, usually from 57 µM), for inactives: at the top dose activity change, negative = inhibition, usual class: inhibitors; actives 0.72% (n = 360,000); further: on the % scale 0 is the no-effect control and ±100 the full control effect; nearly all actives have a fitted effect of over 55% in size
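ATXN2-luciferase reporter cells (luciferase flanked by upstream and downstream ATXN2 gene portions) were treated 24 h at 37 °C with compounds at up to 57 uM. SteadyGlo luminescence gave expression; GF-AFC fluorescence gave viability.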
The depositor's hits bear a star; i = inactive; u = inconclusive; x = not tested or not shown; ! = not confirmed by another sample; [ ] = remark or other dose. The call rests on the fitted dose curve; in most records, active means well fitted curve in the direction sought with a large enough effect; inconclusive means small, poorly fitted or top-dose-only effect, or another doubt; inactive means no such curve, though single readings can be large; an effect the other way counts as inactive or inconclusive. Potency means the concentration at half of the fitted maximal effect.

SMILES	TGFb inhibitor	HT1080NT lethal	HT1080 IDH1KD tx	HepG2 tox	ATXN viability	ATXN2 expr inh
Cc1ccc(C[n+]2c(-c3ccc(C)cc3)cc(-c3ccc(C)cc3)cc2-c2ccc(C)cc2)cc1	u	3.3µM*	2.6µM*	-109%	x	u
O=C(Cn1c(=O)oc2cc(S(=O)(=O)N3CCCCCC3)ccc21)NCc1ccccc1Cl	u	x	x	-43%	x	x
Cn1c(O)c(C=NC2CCCCC2)c(=O)[nH]c1=S	-5%	4%	23%	-7%	i	0%
COc1ccc2c(c1)C(NC(C)=O)CCc1cc(OC)c(OC)c(OC)c1-2 (stereo not given)	-53%	0.0058µM*	u	-24%	i	15%
COc1ccc(CNC(=O)C(CC(C)C)NS(=O)(=O)c2ccc3c(c2)oc(=O)n3C)cc1 (stereo not given)	u	x	x	6%	i	-11%
CCCCC[C@H]1CCCCC[C@H](O)C[C@H](O)[C@@H](O)/C=C/C(=O)O1	x	-2%	-7%	x	i	-10%
Cc1c(P(=S)(c2ccccc2)c2ccccc2)[n+]2ccccc2n1C/C=C/c1ccccc1	u	x	x	20µM*	14µM*	u
Cc1ccc2c(c1)C1CN(C)CCC1N2C(=O)Nc1cccc(C(F)(F)F)c1 (stereo not given)	0%	u	u	-86%	i	-13%
COC(=O)C(NC(C)=O)(Nc1nc2c(C)cc(C)cc2s1)C(F)(F)F (stereo not given)	-9%	16µM*	13µM*	-16%	i	-28%
CCCNC(=O)c1c(N)n(Cc2ccco2)c2nc3ccccc3nc12	-12%	11µM*	u	-28%	x	-29%
OC[C@H]1OC(O)C[C@@H](O)[C@@H]1O (stereo not given in full)	-16%	u	17%	-1%	i	1%
CC1CCCN(CCCNC(=O)c2ccc3c(c2)N(Cc2cccc(Cl)c2)C(=O)c2ccccc2S3=O)C1 (stereo not given)	18µM*	-25%	u	13µM*	u	x
O=C(c1sc2ccccc2c1Cl)N1CCC2(CC1)OCCO2	17%	0%[9.24 µM]	-27%	-30%	i	14%
CC(=O)OC(C)(C)/C=C/C(=O)[C@](C)(O)C1[C@H](O)C[C@@]2(C)C3CC=C4C(C[C@H](O)C(=O)C4(C)C)[C@]3(C)C(=O)C[C@]12C (stereo not given in full)	u	u	0.033µM*	-19%	u	u
C[C@@H]1CN([C@H](C)CO)C(=O)CCCn2nncc2CO[C@@H]1CN(C)C(=O)Nc1ccc(N2CCCCC2)cc1	-2%	14%	10%	-11%	u	9%
Cc1ccc(N2C(=O)NC(=O)/C(=C\C=C\c3ccco3)C2=O)cc1	u	u	u	-50%	7.9µM*	10µM*
C[C@H]1COC2=C1C(=O)C(=O)c1c2ccc2c1CCCC2(C)C	4.5µM*	u	-28%	10µM*	u	3%
CCCC1=Nc2cc(C(=O)NCCCN(CC)CC)ccc2Sc2ccccc21	u	x	x	-80%	u	32µM*
CC(O)C1C=CC=CC(=O)OC2CC3OC4C5OC5(C)C(O)CC4(COC(=O)C(O)C(C)CCO1)C2(C)C31CO1 (stereo not given)	0.45µM*	u	x	4%	u	u
Cc1ccc(Cl)cc1N1CCN(CCN)CC1	-1%	-23%	-25%	-71%	i	-6%
CCN1/C(=C/C=C/C2=[N+](CC)c3ccccc3C2(C)C)C(C)(C)c2ccccc21	u	9.2µM*	10µM*	-79%	7.9µM*	x
COC1CC(=C(c2cccs2)c2cccs2)C[N+](C)(C)C1 (stereo not given)	x	x	x	x	i	-3%
CN1C(=O)/C(=C/C=C/c2ccco2)C(=O)NC1=S	u	5%	4%	-11%	i	3%
Cc1nnc2n1-c1sc(CCC(=O)N3CCOCC3)cc1C(c1ccccc1Cl)=NC2	x	x	x	x	u	-1%
CC(C)CCOP(=O)(c1ccc(N(C)C)cc1)C(O)c1ccc(Cl)cc1Cl (stereo not given)	u	23µM*	16µM*	-170%	u	0%
